{"source": "PubChem BioAssay (NCATS)", "note": "Results filed as inconclusive are left out. A call without a number means that no potency is given here. Calls of active or inactive are those of the source. Calls come from the whole dose curve; as a rule, active = well fitted inhibition curve with a large enough effect; inconclusive = small, poorly fitted or top-dose-only effect; inactive = no such curve, though single readings can be large or run the other way. Positions of bridges follow the written chain, without caps; N, C: chain ends. Non-standard residues stand in square brackets, D forms with d. Residues, ends and D or L forms follow the SMILES beside them. *: point of attachment. X1 = CCC(C)C(N)C1=NC(C(=O)*)CS1; dOrn = NCCC[C@@H](N)C(=O)O", "data": [{"target": "Retinaldehyde dehydrogenase 3 (Homo sapiens) (UniProt P47895)", "experiment": "qHTS for Inhibitors of the Aldehyde Dehydrogenase Family (ALDH1A3) Validation screen (AID 2061312); note: nearly all actives have a fitted effect of over 45% in size; note: potency is the fitted concentration of half-maximal effect", "conditions": "ALDH1A3 enzyme inhibition qHTS validation, fluorescence; series mostly up to 84.7 µM", "values": [{"smiles": "CC(=O)NC(C)c1cnc(-c2cnc(Oc3ccc(OC(C)C)cc3)s2)s1", "note": "(configuration not stated)", "Potency": "inactive"}, {"smiles": "COC(=O)N1CCN(Cc2cccc(NC(=O)Nc3ccc(C)nc3)c2F)CC1", "Potency": "inactive"}, {"smiles": "CC(C)(C)Nc1nc(Nc2ccc(C(N)=O)cc2)cc(N)c1C#N", "Potency": "inactive"}, {"smiles": "CCC(C)C(N)C1=NC(C(=O)N[C@@H](CC(C)C)C(=O)N[C@H](CCC(=O)O)C(=O)N[C@H](C(=O)N[C@H]2CCCCNC(=O)[C@H](CC(N)=O)NC(=O)[C@@H](CC(=O)O)NC(=O)[C@H](Cc3cnc[nH]3)NC(=O)[C@@H](Cc3ccccc3)NC(=O)[C@H]([C@@H](C)CC)NC(=O)[C@@H](CCCN)NC2=O)[C@@H](C)CC)CS1", "note": "(some centres not stated) (X1-L[dE]IK[dOrn]I[dF]H[dD]N; lactam 4-C)", "Potency": "inactive"}, {"smiles": "C[C@@H]1CN(Cc2ncccn2)C[C@H]1c1nc2c(cnn2C2CCOCC2)c(=O)[nH]1", "Potency": "inactive"}, {"smiles": "O=C(Nc1ccccc1)N1CCN(Cc2ccc3ccccc3n2)CC1", "Potency": "inactive"}, {"smiles": "O=C(CCCCCCC(=O)Nc1ccccc1)NO", "Potency": "22.4 µM (active)"}, {"smiles": "N[C@@H](CCNCc1ccc(Cl)cc1)C(=O)N1CCCCC1", "Potency": "inactive"}, {"smiles": "CN(C)c1ccc(C2O[C@@H](c3ccccc3)C[C@H](c3ccccc3)O2)cc1", "note": "(some centres not stated)", "Potency": "44.7 µM (active)"}, {"smiles": "CCCN1CCC=C(c2cc(-c3ccc(C)cc3)no2)C1", "Potency": "25.1 µM (active)"}, {"smiles": "Nc1ccccc1NC(=O)c1ccc(CNC(=O)OCc2cccnc2)cc1", "Potency": "inactive"}, {"smiles": "O=C(CN1C2=NCCN2c2ccccc21)c1ccc(-c2ccccc2)cc1", "Potency": "inactive"}, {"smiles": "Cc1ccccc1C#Cc1ccc(CCC(=O)O)cc1", "Potency": "inactive"}, {"smiles": "CC(C)C[C@H](NC(=O)[C@@H](NC(=O)c1cccc(-c2ccccc2)n1)[C@@H](C)O)B(O)O", "Potency": "10 µM (active)"}]}, {"target": "Retinal dehydrogenase 2 (Homo sapiens) (UniProt O94788)", "experiment": "qHTS for Inhibitors of the Aldehyde Dehydrogenase Family (ALDH1A2) Confirmation screens (AID 2061314); note: nearly all actives have a fitted effect of over 65% in size; note: potency is the fitted concentration of half-maximal effect", "conditions": "ALDH1A2 enzyme inhibition qHTS confirmation; series mostly up to 45.9 µM", "values": [{"smiles": "Cc1cc2ncc(C(=O)NCC(C)(C)NCC(=O)N3CCC[C@H]3C#N)cn2n1", "Potency": "inactive"}, {"smiles": "CC(=O)NC(C)c1cnc(-c2cnc(Oc3ccc(OC(C)C)cc3)s2)s1", "note": "(configuration not stated)", "Potency": "inactive"}, {"smiles": "COCCN(C(=O)c1cc(OC)c(OC)c(OC)c1)c1nc(-c2ccccc2)cs1", "Potency": "inactive"}, {"smiles": "COC(=O)N1CCN(Cc2cccc(NC(=O)Nc3ccc(C)nc3)c2F)CC1", "Potency": "inactive"}, {"smiles": "CC(C)(C)Nc1nc(Nc2ccc(C(N)=O)cc2)cc(N)c1C#N", "Potency": "3.57 µM (active)"}, {"smiles": "Cc1nnc(-c2sc(NC(=O)[C@H](C(C)C)n3c(=O)[nH]c4ccccc4c3=O)nc2C)o1", "Potency": "inactive"}, {"smiles": "O=C(C1CCCCC1)N(CCN1CCN(c2ccccc2O)CC1)c1ccccn1", "Potency": "inactive"}, {"smiles": "O=C(O)c1cnn(-c2nc3cc(OC(F)(F)F)c(Cl)cc3[nH]2)c1", "Potency": "inactive"}, {"smiles": "CCC(C)C(N)C1=NC(C(=O)N[C@@H](CC(C)C)C(=O)N[C@H](CCC(=O)O)C(=O)N[C@H](C(=O)N[C@H]2CCCCNC(=O)[C@H](CC(N)=O)NC(=O)[C@@H](CC(=O)O)NC(=O)[C@H](Cc3cnc[nH]3)NC(=O)[C@@H](Cc3ccccc3)NC(=O)[C@H]([C@@H](C)CC)NC(=O)[C@@H](CCCN)NC2=O)[C@@H](C)CC)CS1", "note": "(some centres not stated) (X1-L[dE]IK[dOrn]I[dF]H[dD]N; lactam 4-C)", "Potency": "11.3 µM (active)"}, {"smiles": "CCOC(=O)c1cccc(CNc2ccc(N(C)C(=O)Nc3ccccc3)cc2)c1", "Potency": "inactive"}, {"smiles": "COc1ccc(CCO[C@@H]2CCCC[C@H]2N2CC[C@@H](O)C2)cc1OC", "Potency": "inactive"}, {"smiles": "C[C@@H]1CN(Cc2ncccn2)C[C@H]1c1nc2c(cnn2C2CCOCC2)c(=O)[nH]1", "Potency": "inactive"}, {"smiles": "O=C(Nc1ccccc1)N1CCN(Cc2ccc3ccccc3n2)CC1", "Potency": "inactive"}, {"smiles": "O=C(CCCCCCC(=O)Nc1ccccc1)NO", "Potency": "inactive"}, {"smiles": "Cn1cnc(-c2nccc3c(=O)[nH]c(OCCCC(F)(F)F)nc23)c1", "Potency": "inactive"}, {"smiles": "N[C@@H](CCNCc1ccc(Cl)cc1)C(=O)N1CCCCC1", "Potency": "inactive"}, {"smiles": "CN(C)c1ccc(C2O[C@@H](c3ccccc3)C[C@H](c3ccccc3)O2)cc1", "note": "(some centres not stated)", "Potency": "10 µM (active)"}, {"smiles": "CCCCNC(=O)[C@@H]1Cc2ccccc2N1C(=O)[C@@H](N)CC", "Potency": "inactive"}, {"smiles": "Nc1ccccc1NC(=O)c1ccc(CNC(=O)OCc2cccnc2)cc1", "Potency": "inactive"}, {"smiles": "O=C(CN1C2=NCCN2c2ccccc21)c1ccc(-c2ccccc2)cc1", "Potency": "inactive"}, {"smiles": "Cc1ccccc1C#Cc1ccc(CCC(=O)O)cc1", "Potency": "inactive"}, {"smiles": "CC(C)C[C@H](NC(=O)[C@@H](NC(=O)c1cccc(-c2ccccc2)n1)[C@@H](C)O)B(O)O", "Potency": "inactive"}, {"smiles": "CCCN(CCN1CCN(c2ccccc2OC)CC1)C1CCc2ncsc2C1", "note": "(configuration not stated)", "Potency": "inactive"}, {"smiles": "COc1ccnc(CCc2nc3ncccc3[nH]2)c1", "Potency": "inactive"}]}, {"target": "Retinaldehyde dehydrogenase 3 (Homo sapiens) (UniProt P47895)", "experiment": "qHTS for Inhibitors of the Aldehyde Dehydrogenase Family (ALDH1A3) Primary screen (AID 2061315); note: potency is the fitted concentration of half-maximal effect", "conditions": "ALDH inhibition qHTS; series mostly up to 56 µM", "values": [{"smiles": "COc1cccc2cc(-c3nc(C4CCC(C(=O)O)CC4)n4ncnc(N)c34)[nH]c12", "note": "(configuration not stated)", "Potency": "inactive"}, {"smiles": "CC(=O)NC(C)c1cnc(-c2cnc(Oc3ccc(OC(C)C)cc3)s2)s1", "note": "(configuration not stated)", "Potency": "inactive"}, {"smiles": "CC(=O)Nc1sc2c(c1-c1nc3ccccc3s1)CNC2", "Potency": "inactive"}, {"smiles": "CC1(C)CC(=O)c2c(C(F)(F)F)nn(-c3ccc(C(N)=O)c(NC4CCC(OC(=O)CN)CC4)c3)c2C1", "note": "(configuration not stated)", "Potency": "inactive"}, {"smiles": "COC(=O)N1CCN(Cc2cccc(NC(=O)Nc3ccc(C)nc3)c2F)CC1", "Potency": "inactive"}, {"smiles": "CC(C)(C)Nc1nc(Nc2ccc(C(N)=O)cc2)cc(N)c1C#N", "Potency": "inactive"}, {"smiles": "Cc1nnc(-c2sc(NC(=O)[C@H](C(C)C)n3c(=O)[nH]c4ccccc4c3=O)nc2C)o1", "Potency": "inactive"}, {"smiles": "Cc1csc2c(N[C@@H](C)CN3CCN(S(=O)(=O)c4ccc(Cl)c(Cl)c4)CC3)ncnc12", "Potency": "inactive"}, {"smiles": "O=C(O)c1cnn(-c2nc3cc(OC(F)(F)F)c(Cl)cc3[nH]2)c1", "Potency": "10 µM (active)"}, {"smiles": "CCC(C)C(N)C1=NC(C(=O)N[C@@H](CC(C)C)C(=O)N[C@H](CCC(=O)O)C(=O)N[C@H](C(=O)N[C@H]2CCCCNC(=O)[C@H](CC(N)=O)NC(=O)[C@@H](CC(=O)O)NC(=O)[C@H](Cc3cnc[nH]3)NC(=O)[C@@H](Cc3ccccc3)NC(=O)[C@H]([C@@H](C)CC)NC(=O)[C@@H](CCCN)NC2=O)[C@@H](C)CC)CS1", "note": "(some centres not stated) (X1-L[dE]IK[dOrn]I[dF]H[dD]N; lactam 4-C)", "Potency": "inactive"}, {"smiles": "Cc1ncc(-c2ccnc(Nc3ccc(S(C)(=O)=O)cc3)n2)n1C(C)C", "Potency": "inactive"}, {"smiles": "COc1ccc(CCO[C@@H]2CCCC[C@H]2N2CC[C@@H](O)C2)cc1OC", "Potency": "inactive"}, {"smiles": "C[C@@H]1CN(Cc2ncccn2)C[C@H]1c1nc2c(cnn2C2CCOCC2)c(=O)[nH]1", "Potency": "inactive"}, {"smiles": "O=C(Nc1ccccc1)N1CCN(Cc2ccc3ccccc3n2)CC1", "Potency": "inactive"}, {"smiles": "Cn1cnc(-c2nccc3c(=O)[nH]c(OCCCC(F)(F)F)nc23)c1", "Potency": "inactive"}, {"smiles": "N[C@@H](CCNCc1ccc(Cl)cc1)C(=O)N1CCCCC1", "Potency": "inactive"}, {"smiles": "CCCN1CCC=C(c2cc(-c3ccc(C)cc3)no2)C1", "Potency": "inactive"}, {"smiles": "CCCCNC(=O)[C@@H]1Cc2ccccc2N1C(=O)[C@@H](N)CC", "Potency": "inactive"}, {"smiles": "Nc1ccccc1NC(=O)c1ccc(CNC(=O)OCc2cccnc2)cc1", "Potency": "inactive"}, {"smiles": "CC[C@H](CO)Nc1nc(NCc2ccc(-c3ccccn3)cc2)c2ncn(C(C)C)c2n1", "Potency": "inactive"}, {"smiles": "O=C(CN1C2=NCCN2c2ccccc21)c1ccc(-c2ccccc2)cc1", "Potency": "inactive"}, {"smiles": "CC(C)C[C@H](NC(=O)[C@@H](NC(=O)c1cccc(-c2ccccc2)n1)[C@@H](C)O)B(O)O", "Potency": "inactive"}, {"smiles": "COc1ccnc(CCc2nc3ncccc3[nH]2)c1", "Potency": "inactive"}, {"smiles": "COc1ccc(-c2cc3onc(-c4ccncc4)c3c(=O)n2C)cc1", "Potency": "inactive"}]}]}
